Screen size: about 5,500 compounds; about 2,000 (36%) were called active. Inconclusive results (about 18%) are left out. Rule as the data show it: active = normalized growth mostly below about 0.91 (no sharp cut-off); inconclusive = no clear call, values can overlap the other calls; inactive = mostly above about 0.92. This is one part of the list.
Assay: chemical genetic growth profiling, strain panel (AID 1159580);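 also: tested at 20 µM; growth read once vehicle control cultures reached saturation at 30 °C; 1 = growth at the plate median or of vehicle wells; lower values mean less growth of the strain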
Settings: growth OD

Measured: normalized growth

CC(C)=CCc1c2c(c3occ(-c4ccc(O)c(O)c4)c(=O)c3c1O)C=CC(C)(C)O2
inactive: S. cerevisiae deletion strains, locus YKL068W, stronger effect = lower value 1 | S. cerevisiae deletion strains, locus YKL085W, strain MDH1 (second series), stronger effect = lower value 0.947 | S. cerevisiae deletion strains, locus YKL085W, strain MDH1, stronger effect = lower value 0.947 | S. cerevisiae deletion strains, locus YKL160W, strain elf1, stronger effect = lower value 0.957 | S. cerevisiae deletion strains, locus YKR026C, strain gcn3, stronger effect = lower value 0.994 | S. cerevisiae deletion strains, locus YKR091W, strain srl3, stronger effect = lower value 0.997 | S. cerevisiae deletion strains, locus YLL001W, strain dnm1, stronger effect = lower value 0.959 | S. cerevisiae deletion strains, locus YLL026W, stronger effect = lower value 0.985 | S. cerevisiae deletion strains, locus YLL041C, strain sdh2, stronger effect = lower value 0.993 | S. cerevisiae deletion strains, locus YLR027C, strain aat2, stronger effect = lower value 0.935 | S. cerevisiae deletion strains, locus YLR102C, strain apc9, stronger effect = lower value 0.957 | S. cerevisiae deletion strains, locus YLR113W, strain HOG1, stronger effect = lower value 0.868 | S. cerevisiae deletion strains, locus YLR258W, strain gsy2, stronger effect = lower value 0.935 | S. cerevisiae deletion strains, locus YLR262C, strain YPT6 (second series), stronger effect = lower value 0.995 | S. cerevisiae deletion strains, locus YLR320W, strain mms22, stronger effect = lower value 0.931 | S. cerevisiae deletion strains, locus YLR342W, strain FKS1, stronger effect = lower value 0.959 | S. cerevisiae deletion strains, locus YLR357W, strain rsc2, stronger effect = lower value 0.873 | S. cerevisiae deletion strains, locus YLR370C, strain arc18, stronger effect = lower value 0.947 | S. cerevisiae deletion strains, locus YLR384C, strain iki3, stronger effect = lower value 0.98 | S. cerevisiae deletion strains, locus YML120C, strain ndi1, stronger effect = lower value 0.956 | S. cerevisiae deletion strains, locus YMR078C, strain ctf18, stronger effect = lower value 0.929 | S. cerevisiae deletion strains, locus YMR125W, strain sto1, stronger effect = lower value 1.01 | S. cerevisiae deletion strains, locus YMR129W, stronger effect = lower value 0.981 | S. cerevisiae deletion strains, locus YMR205C, strain PFK2, stronger effect = lower value 0.957 | S. cerevisiae deletion strains, locus YMR231W, strain pep5, stronger effect = lower value 0.984 | S. cerevisiae deletion strains, locus YNL071W, strain lat1, stronger effect = lower value 0.942 | S. cerevisiae deletion strains, locus YNL183C, strain NPR1, stronger effect = lower value 0.885 | S. cerevisiae deletion strains, locus YNL248C, strain rpa49, stronger effect = lower value 1 | S. cerevisiae deletion strains, locus YNL250W, strain rad50, stronger effect = lower value 0.966 | S. cerevisiae deletion strains, locus YNL271C, strain bni1, stronger effect = lower value 0.943 | S. cerevisiae deletion strains, locus YNL298W, strain CLA4, stronger effect = lower value 0.922 | S. cerevisiae deletion strains, locus YNL322C, strain KRE1 (second series), stronger effect = lower value 0.969 | S. cerevisiae deletion strains, locus YNR049C, strain mso1, stronger effect = lower value 0.985 | S. cerevisiae deletion strains, locus YOL012C, strain htz1 0.238 | S. cerevisiae deletion strains, locus YOR001W, strain rrp6, stronger effect = lower value 0.952 | S. cerevisiae deletion strains, locus YOR070C, strain gyp1, stronger effect = lower value 0.951 | S. cerevisiae deletion strains, locus YOR080W, strain dia2, stronger effect = lower value 0.961 | S. cerevisiae deletion strains, locus YOR083W, strain WHI5, stronger effect = lower value 0.937 | S. cerevisiae deletion strains, locus YOR231W, strain MKK1, stronger effect = lower value 0.917 | S. cerevisiae deletion strains, locus YOR265W, strain rbl2, stronger effect = lower value 0.977 | S. cerevisiae deletion strains, locus YOR270C, strain vph1, stronger effect = lower value 0.925 | S. cerevisiae deletion strains, locus YOR290C, strain snf2, stronger effect = lower value 0.93 | S. cerevisiae deletion strains, locus YPL078C, strain atp4, stronger effect = lower value 0.957 | S. cerevisiae deletion strains, locus YPL106C, strain sse1, stronger effect = lower value 0.919 | S. cerevisiae deletion strains, locus YPL240C, strain hsp82, stronger effect = lower value 0.984 | S. cerevisiae deletion strains, locus YPL256C, strain CLN2, stronger effect = lower value 0.921 | S. cerevisiae deletion strains, locus YPR119W, strain clb2, stronger effect = lower value 0.965 | S. cerevisiae deletion strains, locus YPR141C, strain kar3, stronger effect = lower value 0.985
active: S. cerevisiae deletion strains, locus YKL009W, strain mrt4, stronger effect = lower value 0.867 | S. cerevisiae deletion strains, locus YKR001C, strain vps1, stronger effect = lower value 0.578 | S. cerevisiae deletion strains, locus YLR039C, strain RIC1, stronger effect = lower value 0.235 | S. cerevisiae deletion strains, locus YLR058C, strain SHM2, stronger effect = lower value 0.239 | S. cerevisiae deletion strains, locus YLR221C, strain rsa3, stronger effect = lower value 0.905 | S. cerevisiae deletion strains, locus YLR262C, strain YPT6, stronger effect = lower value 0.298 | S. cerevisiae deletion strains, locus YLR268W, strain sec22, stronger effect = lower value 0.495 | S. cerevisiae deletion strains, locus YLR330W, strain CHS5, stronger effect = lower value 0.36 | S. cerevisiae deletion strains, locus YLR342W, strain FKS1 (second series), stronger effect = lower value 0.195 | S. cerevisiae deletion strains, locus YLR371W, strain rom2, stronger effect = lower value 0.447 | S. cerevisiae deletion strains, locus YLR418C, strain cdc73, stronger effect = lower value 0.252 | S. cerevisiae deletion strains, locus YML016C, strain PPZ1, stronger effect = lower value 0.174 | S. cerevisiae deletion strains, locus YML032C, strain rad52, stronger effect = lower value 0.812 | S. cerevisiae deletion strains, locus YML124C, strain tub3, stronger effect = lower value 0.849 | S. cerevisiae deletion strains, locus YMR058W, strain fet3, stronger effect = lower value 0.755 | S. cerevisiae deletion strains, locus YMR223W, strain ubp8, stronger effect = lower value 0.72 | S. cerevisiae deletion strains, locus YMR307W, strain GAS1, stronger effect = lower value 0.396 | S. cerevisiae deletion strains, locus YNL067W, strain RPL9B, stronger effect = lower value 0.427 | S. cerevisiae deletion strains, locus YNL128W, strain TEP1, stronger effect = lower value 0.202 | S. cerevisiae deletion strains, locus YNL153C, strain GIM3, stronger effect = lower value 0.388 | S. cerevisiae deletion strains, locus YNL209W, strain ssb2, stronger effect = lower value 0.883 | S. cerevisiae deletion strains, locus YNL233W, strain BNI4, stronger effect = lower value 0.401 | S. cerevisiae deletion strains, locus YNL307C, strain MCK1, stronger effect = lower value 0.546 | S. cerevisiae deletion strains, locus YNL322C, strain KRE1, stronger effect = lower value 0.339 | S. cerevisiae deletion strains, locus YNR052C, strain pop2, stronger effect = lower value 0.682 | S. cerevisiae deletion strains, locus YOL006C, strain TOP1, stronger effect = lower value 0.142 | S. cerevisiae deletion strains, locus YOL147C, strain pex11, stronger effect = lower value 0.634 | S. cerevisiae deletion strains, locus YOR061W, strain CKA2, stronger effect = lower value 0.257 | S. cerevisiae deletion strains, locus YOR069W, strain VPS5, stronger effect = lower value 0.546 | S. cerevisiae deletion strains, locus YOR106W, strain vam3, stronger effect = lower value 0.856 | S. cerevisiae deletion strains, locus YOR136W, strain idh2, stronger effect = lower value 0.837 | S. cerevisiae deletion strains, locus YOR144C, strain elg1, stronger effect = lower value 0.723 | S. cerevisiae deletion strains, locus YOR184W, strain ser1, stronger effect = lower value 0.548 | S. cerevisiae deletion strains, locus YOR316C, strain cot1, stronger effect = lower value 0.848 | S. cerevisiae deletion strains, locus YPL051W, strain arl3, stronger effect = lower value 0.913 | S. cerevisiae deletion strains, locus YPL055C, strain LGE1, stronger effect = lower value 0.203 | S. cerevisiae deletion strains, locus YPR163C, strain tif3, stronger effect = lower value 0.735 | S. cerevisiae deletion strains, locus YPR167C, strain met16, stronger effect = lower value 0.739 | S. cerevisiae deletion strains, strain wtn01, stronger effect = lower value 0.533 | S. cerevisiae strains, strain wild type, stronger effect = lower value 0.173

From PubChem BioAssay AID1159580 (chemical genetic matrix, 2015)
